± gives the standard deviation. Whole data set: some 8,200 sequences, median “pre-steady-state target cleavage rate” near 0.024, cut for the highest 2% near 1.3. This is one part of a sample in which the highest values are shown more often than they occur.
System: MIWI (PIWIL1) piRISC loaded with L1MC piRNA (30 nt)
Assay: pre-steady-state target cleavage rate (min^-1); MIWI and MILI are mouse PIWI proteins and EfPiwi is from a freshwater sponge; tags in brackets are library labels; higher = faster piRNA-guided slicing of the target
Details: guide: L1MC piRNA 5'p-UAACUAAAUACUAUGCAAGCUGUAGGUCCU
Summary of the method: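 The pre-steady-state cleavage rate was calculated from a burst-and-steady-state fit. Data came from Cleave-'n-Seq, in which […] transcribed, DNA-blocked target RNA library was mixed with 1 nM active affinity-purified piRISC carrying one synthetic guide, with or without 500 nM GTSF1 partner protein, in HEPES–potassium acetate buffer at 33 °C for 0–8 or 0–960 min. Uncleaved targets were sequenced and normalised to depth and to weakly complementary targets, three trials were pooled, and k3 was capped at 0.0001 min^-1.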

[1] = auxiliary factor: 500 nM mouse GTSF1
[2] = auxiliary factor: none (no GTSF1)
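Note: 1 nM active piRISC with 0.1 nM target library at 33 °C single turnover.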

Sequence: UCCUGCUACAGCUUGCAUAGUAUUUAGUUA [g2:g25:cont:t1A]
- pre-steady-state target cleavage rate [1]: 0.864 ± 0.042
- pre-steady-state target cleavage rate [2]: 0.0585 ± 0.01

Sequence: UGGACCCACAGCUUGCAUAGUAUUUAGUUA
- pre-steady-state target cleavage rate [1]: 1.43 ± 0.091
- pre-steady-state target cleavage rate [2]: 0.0699 ± 0.011

Sequence: UCGACCUCCAGCUUGCAUAGUAUUUAGUUA
- pre-steady-state target cleavage rate [1]: 1.17 ± 0.06
- pre-steady-state target cleavage rate [2]: 0.0635 ± 0.0099

Sequence: UGGACCUUCAGCUUGCAUAGUAUAUAGUUA
- pre-steady-state target cleavage rate [1]: 1 ± 0.053
- pre-steady-state target cleavage rate [2]: 0.0376 ± 0.0085

Sequence: AGGACCUACAGCUGGCAUAGUAUUUAGUUA
- pre-steady-state target cleavage rate [1]: 1.29 ± 0.057
- pre-steady-state target cleavage rate [2]: 0.0579 ± 0.011

Sequence: UGGAGCUACAGCUUGCAUAGUAUUUUGUUA
- pre-steady-state target cleavage rate [1]: 0.992 ± 0.05
- pre-steady-state target cleavage rate [2]: 0.0525 ± 0.0077

Sequence: UCCUCCUACAGCUUGCAUAGUUUUUAGAUA
- pre-steady-state target cleavage rate [1]: 0.228 ± 0.036
- pre-steady-state target cleavage rate [2]: 0.00676 ± 0.0025

Sequence: UCGACCUACAGCUUGGUUAGUAUUUAGUAA
- pre-steady-state target cleavage rate [1]: 0.72 ± 0.061
- pre-steady-state target cleavage rate [2]: 0.00525 ± 0.002

Sequence: UCCUGCAACAGCUUGCUUAGUAUUUAGUUA
- pre-steady-state target cleavage rate [1]: 1.4 ± 0.097
- pre-steady-state target cleavage rate [2]: 0.0478 ± 0.013

Sequence: UCCUGGAUGUGCUUGCAUAGUAUUUUGUAA
- pre-steady-state target cleavage rate [1]: 0.0569 ± 0.016
- pre-steady-state target cleavage rate [2]: 0.00775 ± 0.0023

Sequence: UCGACCUACAGCAAGCAUAGUAUUUAGAAA
- pre-steady-state target cleavage rate [1]: 0.349 ± 0.041

Sequence: UCCUGCUUCAGCAUGCAUAGUAUUUAGUUA
- pre-steady-state target cleavage rate [1]: 1.32 ± 0.078
- pre-steady-state target cleavage rate [2]: 0.0171 ± 0.0036

Sequence: UCGACGUUCAGCUUGCAUAGUAUUUAGUUA
- pre-steady-state target cleavage rate [1]: 1.3 ± 0.036
- pre-steady-state target cleavage rate [2]: 0.0748 ± 0.015

Sequence: UGGACUACAGCUUGCAUAGUAUUUAGUUA
- pre-steady-state target cleavage rate [1]: 1.34 ± 0.053
- pre-steady-state target cleavage rate [2]: 0.0823 ± 0.013

Sequence: ACGACCUACAGCUUGCAUAGUAUUUAGUAA
- pre-steady-state target cleavage rate [1]: 1.11 ± 0.042
- pre-steady-state target cleavage rate [2]: 0.0771 ± 0.016

Sequence: UCCACCUACAGCGUGCAUAGUAUUUAGUUA
- pre-steady-state target cleavage rate [1]: 1.06 ± 0.04
- pre-steady-state target cleavage rate [2]: 0.0325 ± 0.0056

Sequence: AGGACCUACAGCUAGCAUAGUAUUUAGUAA
- pre-steady-state target cleavage rate [1]: 0.836 ± 0.073
- pre-steady-state target cleavage rate [2]: 0.0193 ± 0.0066

Sequence: UGGACCUAGAGCUUGCAUAGUAUUUAGAAA
- pre-steady-state target cleavage rate [1]: 0.296 ± 0.034
- pre-steady-state target cleavage rate [2]: 0.0101 ± 0.0034

Sequence: AGGACCUACAGCUUGGAUAGUAUUUAGUUA
- pre-steady-state target cleavage rate [1]: 1.67 ± 0.052
- pre-steady-state target cleavage rate [2]: 0.0813 ± 0.013

Sequence: UCGACCUACAGCUUGACAUAGUAUUUAGUUA
- pre-steady-state target cleavage rate [1]: 0.952 ± 0.072
- pre-steady-state target cleavage rate [2]: 0.00438 ± 0.0026

Sequence: UCCACCAACAGCUUGCAUAGUAUUUAGUAA
- pre-steady-state target cleavage rate [1]: 0.644 ± 0.039
- pre-steady-state target cleavage rate [2]: 0.0342 ± 0.0071

Sequence: UCCUGGAUGAGCUUGCAUAGUAUUAUGUUA
- pre-steady-state target cleavage rate [1]: 0.194 ± 0.027
- pre-steady-state target cleavage rate [2]: 0.0102 ± 0.0042

Sequence: UCCUGCUACAGCUUGCCUAGUAUUUAGUUA
- pre-steady-state target cleavage rate [1]: 0.886 ± 0.057
- pre-steady-state target cleavage rate [2]: 0.0207 ± 0.0037

Sequence: UGGUCCUACAGCAUGCAUAGUAUUUAGUUA
- pre-steady-state target cleavage rate [1]: 1.19 ± 0.061
- pre-steady-state target cleavage rate [2]: 0.0657 ± 0.014

Sequence: UCCUCCUACAGCUUGCAUGUAUUUAGUUA
- pre-steady-state target cleavage rate [1]: 0.428 ± 0.051
- pre-steady-state target cleavage rate [2]: 0.00445 ± 0.0018

Sequence: UCCUGGAUGAGCUUGCAUAGUUUUAAGUUA
- pre-steady-state target cleavage rate [1]: 0.0288 ± 0.0084
- pre-steady-state target cleavage rate [2]: 0.00673 ± 0.0032

Sequence: AGCACCUACAGCUUGCAUACUAUUUAGUUA
- pre-steady-state target cleavage rate [1]: 0.471 ± 0.099
- pre-steady-state target cleavage rate [2]: 0.00711 ± 0.0024

Sequence: UCGACCAACAGCUAGCAUAGUAUUUAGUUA
- pre-steady-state target cleavage rate [1]: 1.08 ± 0.046
- pre-steady-state target cleavage rate [2]: 0.0286 ± 0.0073

Sequence: UGAGACCUACAGCUUGCAUAGUAUUUAGUUA
- pre-steady-state target cleavage rate [1]: 1.49 ± 0.1
- pre-steady-state target cleavage rate [2]: 0.0826 ± 0.015

Sequence: UCCUGGAUCAGCUUGUAUAGUAUUUAGUUA
- pre-steady-state target cleavage rate [1]: 1.64 ± 0.1
- pre-steady-state target cleavage rate [2]: 0.0468 ± 0.012

Sequence: UGGAACUACAGCUUGCAUAGUAUUUAGUUA
- pre-steady-state target cleavage rate [1]: 1.09 ± 0.041
- pre-steady-state target cleavage rate [2]: 0.0698 ± 0.011

Sequence: UCGACCUACAGCUUGAUAGUAUUUAGUUA
- pre-steady-state target cleavage rate [1]: 1.08 ± 0.067
- pre-steady-state target cleavage rate [2]: 0.00731 ± 0.0024

Sequence: UCGACCUACAGCUUGCAUAGUAUUAGUUA
- pre-steady-state target cleavage rate [1]: 0.346 ± 0.053

Sequence: UCCUCCUACAGCUUGCAUAGUAUUUACUUA
- pre-steady-state target cleavage rate [1]: 0.383 ± 0.042
- pre-steady-state target cleavage rate [2]: 0.0348 ± 0.0074

Sequence: UCCUGCUACAGCUUGCUUAGUAUUAAGUUA
- pre-steady-state target cleavage rate [1]: 0.403 ± 0.038
- pre-steady-state target cleavage rate [2]: 0.00887 ± 0.0026

Sequence: UCCACCUACAGCUUCGAUAGUAUUUAGAAA
- pre-steady-state target cleavage rate [1]: 0.0807 ± 0.021

Sequence: UCCUGGAUCAGCUUGCAUAGUCUUUAGUUA
- pre-steady-state target cleavage rate [1]: 0.841 ± 0.035
- pre-steady-state target cleavage rate [2]: 0.0552 ± 0.012

Sequence: UCCUCCUACACCUUCCAUAGUAUUUAGUUA
- pre-steady-state target cleavage rate [1]: 0.0661 ± 0.024

Sequence: AGGACGUAGAGCUUGCAUAGUAUUUAGUUA
- pre-steady-state target cleavage rate [1]: 1.17 ± 0.072
- pre-steady-state target cleavage rate [2]: 0.047 ± 0.0083

Sequence: AGGCCUACAGCUUGCAUAGUAUUUAGUUA
- pre-steady-state target cleavage rate [1]: 1.41 ± 0.075
- pre-steady-state target cleavage rate [2]: 0.107 ± 0.019

Sequence: UGGACCAACUGCUUGCAUAGUAUUUAGUUA
- pre-steady-state target cleavage rate [1]: 1.27 ± 0.055
- pre-steady-state target cleavage rate [2]: 0.0655 ± 0.011

Sequence: UCCUCCUACAGCUUGCUAAGUAUUUAGUAA
- pre-steady-state target cleavage rate [1]: 0.066 ± 0.012

Sequence: UCCUGGUUGUGCUUGCAUAGUAUUUAGUUA
- pre-steady-state target cleavage rate [1]: 0.584 ± 0.032
- pre-steady-state target cleavage rate [2]: 0.0455 ± 0.0097

Sequence: UCGACCUACAGCUUGCUUAGUAUUUAGUUA
- pre-steady-state target cleavage rate [1]: 1.66 ± 0.074
- pre-steady-state target cleavage rate [2]: 0.0474 ± 0.01

Sequence: UCCACCUACAGCAUGGAUAGUAUUUAGUUA
- pre-steady-state target cleavage rate [1]: 1.34 ± 0.062
- pre-steady-state target cleavage rate [2]: 0.0231 ± 0.0039

Sequence: UCGACCUCACAGCUUGCAUAGUAUUUAGUUA
- pre-steady-state target cleavage rate [1]: 1.38 ± 0.05
- pre-steady-state target cleavage rate [2]: 0.0855 ± 0.017

Sequence: ACGACCUACAGCUUGCAUAGUAUUUUCAAA
- pre-steady-state target cleavage rate [1]: 0.618 ± 0.067
- pre-steady-state target cleavage rate [2]: 0.00505 ± 0.004

Sequence: AGCACCUUCAGCUUGCAUAGUAUUUAGUUA
- pre-steady-state target cleavage rate [1]: 0.711 ± 0.089
- pre-steady-state target cleavage rate [2]: 0.0548 ± 0.014

Sequence: AGGAGGAACAGCUUGCAUAGUAUUUAGUUA
- pre-steady-state target cleavage rate [1]: 1.41 ± 0.065
- pre-steady-state target cleavage rate [2]: 0.0955 ± 0.019

Sequence: UCCUGGAUGACUUGCAUAGUAUUUAGUUA
- pre-steady-state target cleavage rate [1]: 0.412 ± 0.03
- pre-steady-state target cleavage rate [2]: 0.0206 ± 0.0053

Sequence: AGGACCUACAGCUUGCAAAGUAUAUAGUUA
- pre-steady-state target cleavage rate [1]: 0.667 ± 0.049
- pre-steady-state target cleavage rate [2]: 0.0238 ± 0.0054

Sequence: UCCUGGAUGUGCUUGCUUAGUAUUUAGUAA
- pre-steady-state target cleavage rate [1]: 0.0383 ± 0.008
- pre-steady-state target cleavage rate [2]: 0.0104 ± 0.0033

Sequence: UCCACCCACAGCUUGCAUAGUAUUUAGUUA
- pre-steady-state target cleavage rate [1]: 0.787 ± 0.052
- pre-steady-state target cleavage rate [2]: 0.0508 ± 0.0088

Sequence: AGGACCAACAGCUUGCAUAGUAUUUAGAAA
- pre-steady-state target cleavage rate [1]: 0.624 ± 0.071
- pre-steady-state target cleavage rate [2]: 0.033 ± 0.012

Sequence: UCCUGCUACAGCAUGCAUAGUAUUUAGUUA
- pre-steady-state target cleavage rate [1]: 1.21 ± 0.086
- pre-steady-state target cleavage rate [2]: 0.0207 ± 0.0053

Sequence: UCCACGUACAGCUUGCAAAGUAUUUAGUUA
- pre-steady-state target cleavage rate [1]: 1.19 ± 0.054
- pre-steady-state target cleavage rate [2]: 0.0439 ± 0.009

Sequence: UGGACCUACAGCUUGCAUAGUAUUAAGUUA
- pre-steady-state target cleavage rate [1]: 0.719 ± 0.06
- pre-steady-state target cleavage rate [2]: 0.0363 ± 0.006

Sequence: AGCACCUACAGCUUGGAUAGUAUUUAGUUA
- pre-steady-state target cleavage rate [1]: 0.99 ± 0.049
- pre-steady-state target cleavage rate [2]: 0.0433 ± 0.0065

Sequence: UCCUGGAUCAGCUUGCAUACUUUUUAGUUA
- pre-steady-state target cleavage rate [1]: 0.014 ± 0.0033
- pre-steady-state target cleavage rate [2]: 0.00335 ± 0.0016

Sequence: AGGACCUACAGGAAGCAUAGUAUUUACAAA
- pre-steady-state target cleavage rate [1]: 0.32 ± 0.064

Source: the supplement of paper PMC10338343
